Out of some 1,300 compounds screened, about 40 (3%) were called active. The list comes from a sample in which actives are over-represented; it also holds similar structures and randomly drawn compounds. Values without a mark were called inactive. Cut-off read from the data, not from the text of the source: active = inhibition above about 30%; inactive = the rest.
target: fMet-Leu-Phe receptor (Homo sapiens) (UniProt P21462); assay: human FPR1 ligand displacement screen – cell-based, flow cytometry, SAR analysis, primary screen (AID 722); conditions: FPR-expressing cells, fluorescent ligand binding inhibition, stronger effect = higher value, concentration not given here
Sequence (P21462 whole entry, looked up): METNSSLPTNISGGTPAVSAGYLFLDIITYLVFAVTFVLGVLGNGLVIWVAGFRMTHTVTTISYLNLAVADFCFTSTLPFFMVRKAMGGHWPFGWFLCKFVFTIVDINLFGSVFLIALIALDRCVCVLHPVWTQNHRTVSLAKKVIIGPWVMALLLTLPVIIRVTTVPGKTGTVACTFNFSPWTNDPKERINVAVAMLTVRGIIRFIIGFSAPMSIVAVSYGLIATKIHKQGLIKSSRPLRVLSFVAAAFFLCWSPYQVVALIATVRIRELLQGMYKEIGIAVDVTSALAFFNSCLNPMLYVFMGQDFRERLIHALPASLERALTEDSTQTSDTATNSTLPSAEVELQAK

| Structure (SMILES) | inhibition |
| --- | --- |
| N#CCn1c(=O)n(Cc2ccccc2)c(=O)c2oc3ccccc3c21 | -0.8% |
| CC(C)OC(=O)c1nonc1N(C(=O)c1ccccc1)C(=O)c1ccccc1 | -0.6% |
| O=C(c1ccccc1)N(Cc1ccco1)Cc1ccccc1Cl | -5% |
| CCCCCCOc1cccc(N2C(=O)C(=O)/C(=C(\O)c3ccccc3)C2c2cccc(F)c2)c1 (stereo not drawn) | 56.3% (active) |
| O=C1C(=O)N(CCCN2CCOCC2)C(c2cccnc2)/C1=C(\O)c1ccccc1 (stereo not drawn) | -3.2% |
| COc1ccc(C2/C(=C(\O)c3ccc(C)cc3)C(=O)C(=O)N2Cc2cccnc2)c(OC)c1 (stereo not drawn) | 65.6% (active) |
| COc1ccc(C2C(C(=O)c3cccs3)=C(O)C(=O)N2CCCn2ccnc2)cc1 (stereo not drawn) | 42.2% (active) |
| CCOc1ccc(/C(O)=C2\C(=O)C(=O)N(CCN3CCOCC3)C2c2ccc(Br)cc2)c(C)c1 (stereo not drawn) | -1.7% |
| O=C(C1=C(O)C(=O)N(CCCn2ccnc2)C1c1cccnc1)c1cc2ccccc2o1 (stereo not drawn) | 40.4% (active) |
| Cc1ccc(CN(Cc2ccco2)C(=O)c2cccc(C)c2)cc1 | -4.5% |
| CCOC(=O)c1cc(C)sc1NC(=O)c1ccc(OC)cc1 | -6.6% |
| COc1ccc(-c2c(C)[nH]n3c(=O)cc(Cc4ccccc4)nc23)cc1 | -1.1% |
| N#Cc1c(N/C(=C\C(=O)c2ccccc2)C(=O)O)sc2c1CCC2 | 53% (active) |
| O=C(O)CCCN1C(=O)C(=O)/C(=C(/O)c2ccccc2)C1c1ccc(F)cc1 (stereo not drawn) | 5.5% |
| COc1ccc(C2C(C(=O)c3cccs3)=C(O)C(=O)N2CCCN2CCOCC2)cc1 (stereo not drawn) | 6.5% |
| COCCN1C(=O)C(=O)/C(=C(/O)c2ccccc2)C1c1cc(OC)ccc1OC (stereo not drawn) | 69.8% (active) |
| O=C(O)CCCN1C(=O)C(=O)/C(=C(/O)c2ccccc2)C1c1ccc(Br)cc1 (stereo not drawn) | 1.2% |
| O=C(NC(c1nnc(-c2ccccc2)o1)c1ccccc1F)c1ccc(F)cc1 (stereo not drawn) | -6% |
| COCCCN1C(=O)C(=O)/C(=C(/O)c2ccc(C)cc2)C1c1cc(OC)ccc1OC (stereo not drawn) | 0.2% |
| COc1cccc(C(=O)/C=C(\Nc2sc3c(c2C#N)CCC3)C(=O)O)c1 | -24.9% |
| O=C1CSC(c2ccc(Br)cc2)N1c1cccc(Cl)c1 (stereo not drawn) | 2.7% |
| O=C(C1=C(O)C(=O)N(CCCn2ccnc2)C1c1cccnc1)c1ccco1 (stereo not drawn) | 33.2% (active) |
| COc1ccccc1C1/C(=C(\O)c2ccc(C)cc2)C(=O)C(=O)N1Cc1cccnc1 (stereo not drawn) | -4.4% |
| COc1ccc(C2C(C(=O)c3cc4ccccc4o3)=C(O)C(=O)N2CCN(C)C)cc1 (stereo not drawn) | -8.1% |
| O=C1CC(c2ccccc2)C2=C(CC(c3cccs3)CC2=O)N1 (stereo not drawn) | -21.7% |
| COc1ccc(/C(O)=C2/C(=O)C(=O)N(CCCn3ccnc3)C2c2cccc(OC)c2)cc1 (stereo not drawn) | -6.1% |
| COc1ccc(C2C(C(=O)c3cc4ccccc4o3)=C(O)C(=O)N2CCN(C)C)cc1OC (stereo not drawn) | 66.9% (active) |

| Structure (SMILES) | inhibition |
| --- | --- |
| CCc1ccc(C(=O)CSc2nc3nc(C)cc(C)c3c(=O)[nH]2)cc1 | 5.9% |
| O=C1C(=O)N(CCN2CCOCC2)C(c2ccc(Cl)cc2)/C1=C(\O)c1ccc(F)cc1 (stereo not drawn) | -8.1% |
| CCOc1ccccc1C(=O)N(Cc1ccco1)Cc1ccco1 | -4.7% |
| CCOC(=O)c1c(NC(=O)c2cccc(Br)c2)sc(C)c1C | -4.3% |
| COc1ccc(C2/C(=C(\O)c3ccc(F)cc3)C(=O)C(=O)N2c2nnc(C)s2)cc1 (stereo not drawn) | 4.6% |
| CCOc1ccc(C2/C(=C(/O)c3ccc(Cl)cc3)C(=O)C(=O)N2c2ccc(C)c(Br)c2)cc1 (stereo not drawn) | -0.6% |
| O=C(C1=C(O)C(=O)N(c2nncs2)C1c1ccccc1F)c1cccs1 (stereo not drawn) | -6.8% |
| O=C(C1=C(O)C(=O)N(CCCN2CCOCC2)C1c1ccco1)c1ccco1 (stereo not drawn) | -4.4% |
| CCOC(=O)c1c(NC(=O)c2ccc(Cl)cc2)sc(C)c1C | -1% |
| O=C(C1=C(O)C(=O)N(CC2CCCO2)C1c1cccs1)c1ccco1 (stereo not drawn) | -9.5% |
| CC(=O)C1=C(O)C(=O)N(Cc2ccco2)C1c1ccc(Br)cc1 (stereo not drawn) | -1.5% |
| CN1C(=O)C(=O)/C(=C(\O)c2ccc(Cl)cc2)C1c1ccc(Cl)cc1 (stereo not drawn) | -3.2% |
| COc1ccccc1CN1C(=O)c2nccnc2C1=O | 1.8% |
| CCOC(=O)c1sc(N2C(=O)C(=O)/C(=C(/O)c3ccccc3)C2c2ccc(C(C)C)cc2)nc1C (stereo not drawn) | 7.9% |
| COc1ccc2c(=O)c(-c3ccccc3)c(C(F)(F)F)oc2c1C | -2.4% |
| Cc1oc2cc(OCC(=O)O)ccc2c(=O)c1-c1ccc2c(c1)OCCO2 | 3.2% |
| COc1ccc(C2C(C(=O)c3ccco3)=C(O)C(=O)N2CCN2CCOCC2)cc1OC (stereo not drawn) | -43.5% |
| CCOC(=O)c1c(NC(=O)c2cccnc2)sc2c1CCC(C(C)(C)C)C2 (stereo not drawn) | -8% |
| Cc1ccc(/C(O)=C2\C(=O)C(=O)N(CC3CCCO3)C2c2ccc([N+](=O)[O-])cc2)cc1 (stereo not drawn) | -3.9% |
| O=C(Oc1ccc2c(=O)c(-c3ccccc3Cl)c(C(F)(F)F)oc2c1)c1cccs1 | 70% (active) |
| Cc1ccccc1NC(=S)N(Cc1ccco1)C(C)c1ccccn1 (stereo not drawn) | -1% |
| CCCN(C(=O)c1cccc(NC(=O)[C@H]2[C@@H]3C[C@@H]4[C@H]2C(=O)O[C@@H]4C3)c1)c1ccccc1F | -2.9% |
| CCCCN(Cc1ccco1)C(=O)c1noc2c1CCCCC2 | 0.1% |
| COc1ccc(OC)c(C2C(C(=O)/C=C/c3ccccc3)=C(O)C(=O)N2CCCCCC(=O)O)c1 (stereo not drawn) | -3.9% |
| COc1ccc(OC)c(C2/C(=C(\O)c3ccccc3)C(=O)C(=O)N2c2nc3ccccc3s2)c1 (stereo not drawn) | -1.7% |
| COc1cccc(Oc2c(C(F)(F)F)oc3cc(O)ccc3c2=O)c1 | 9.2% |

— PubChem BioAssay AID722 (NMMLSC, 2007)
